# Source: article PMC7862700, “An all-to-all approach to the identification of sequence-specific readers for epigenetic DNA modifications on cytosine”
# How the values were obtained:
# Assay in all cases: DAPPL (digital affinity profiling via proximity ligation, sequencing); 10 mM Tris-HCl pH 7.5, 50 mM NaCl, 1 mM DTT, 4% glycerol, room temperature, 30 min; GST-TFs on glutathione beads, 16-mer random dsDNA library, 0.1% formaldehyde crosslink after washing; high values mean tight binding
# Details in all cases: protein: recombinant; tags: N-terminal GST; dsDNA, one strand shown
# FLI1 = target: T1, FLI1 (Homo sapiens, UniProt Q01543 1-452)
# T1 sequence: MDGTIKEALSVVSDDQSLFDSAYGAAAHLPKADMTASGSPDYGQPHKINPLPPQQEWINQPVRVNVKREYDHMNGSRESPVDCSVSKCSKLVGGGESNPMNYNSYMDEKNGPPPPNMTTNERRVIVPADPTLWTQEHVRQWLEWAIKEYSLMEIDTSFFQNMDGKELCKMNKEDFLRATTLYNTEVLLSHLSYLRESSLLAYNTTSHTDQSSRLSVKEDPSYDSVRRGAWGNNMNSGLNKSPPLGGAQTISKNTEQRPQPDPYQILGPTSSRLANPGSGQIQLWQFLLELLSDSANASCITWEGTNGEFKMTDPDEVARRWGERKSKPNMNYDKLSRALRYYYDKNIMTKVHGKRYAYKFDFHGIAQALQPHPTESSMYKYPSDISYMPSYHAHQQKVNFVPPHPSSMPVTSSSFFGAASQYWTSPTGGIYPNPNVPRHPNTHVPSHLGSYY
# How it was run: (§1)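 Each value of binding signal is a hexamer's read frequency for a factor divided by the same hexamer's frequency in the tag-only sample. Barcoded, bead-captured GST fusions of human transcription factors made in yeast were pooled with that sample and incubated with 200 nmole of a random double-stranded 16-mer DNA library in Tris/NaCl/DTT/glycerol buffer at room temperature for 30 min. Washing, 0.1% formaldehyde crosslinking, proximity ligation, PCR and Illumina NextSeq500 sequencing followed.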
# ELK1 = target: T2, ELK1 (Homo sapiens, UniProt P19419 1-428)
# T2 sequence: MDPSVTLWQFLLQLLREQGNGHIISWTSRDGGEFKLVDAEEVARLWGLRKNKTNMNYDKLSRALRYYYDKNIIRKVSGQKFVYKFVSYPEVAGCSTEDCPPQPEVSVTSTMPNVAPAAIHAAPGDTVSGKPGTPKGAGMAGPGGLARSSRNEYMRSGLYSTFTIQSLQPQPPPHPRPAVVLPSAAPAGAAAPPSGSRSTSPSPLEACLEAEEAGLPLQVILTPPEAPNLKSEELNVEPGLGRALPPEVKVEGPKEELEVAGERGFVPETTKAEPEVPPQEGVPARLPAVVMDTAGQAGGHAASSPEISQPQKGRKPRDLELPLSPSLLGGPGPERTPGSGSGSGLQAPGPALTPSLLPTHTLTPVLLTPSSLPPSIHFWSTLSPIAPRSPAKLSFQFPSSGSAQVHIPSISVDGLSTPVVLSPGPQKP
# How it was run: as §1
# GABPA = target: T3, GABPA (Homo sapiens, UniProt Q06546 1-454)
# T3 sequence: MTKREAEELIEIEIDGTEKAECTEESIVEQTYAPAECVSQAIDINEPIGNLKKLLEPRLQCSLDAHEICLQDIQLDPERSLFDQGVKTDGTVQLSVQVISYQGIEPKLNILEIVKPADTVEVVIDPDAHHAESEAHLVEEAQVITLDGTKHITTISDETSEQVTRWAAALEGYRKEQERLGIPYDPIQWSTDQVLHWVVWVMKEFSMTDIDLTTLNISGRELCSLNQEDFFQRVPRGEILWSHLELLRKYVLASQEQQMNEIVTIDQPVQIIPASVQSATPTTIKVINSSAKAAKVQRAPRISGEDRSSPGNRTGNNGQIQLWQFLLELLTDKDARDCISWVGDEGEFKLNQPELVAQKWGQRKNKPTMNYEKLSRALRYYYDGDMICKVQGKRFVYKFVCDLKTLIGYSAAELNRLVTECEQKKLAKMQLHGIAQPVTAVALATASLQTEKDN
# How it was run: as §1
# ERG = target: T4, ERG (Homo sapiens, UniProt P11308 1-479)
# T4 sequence: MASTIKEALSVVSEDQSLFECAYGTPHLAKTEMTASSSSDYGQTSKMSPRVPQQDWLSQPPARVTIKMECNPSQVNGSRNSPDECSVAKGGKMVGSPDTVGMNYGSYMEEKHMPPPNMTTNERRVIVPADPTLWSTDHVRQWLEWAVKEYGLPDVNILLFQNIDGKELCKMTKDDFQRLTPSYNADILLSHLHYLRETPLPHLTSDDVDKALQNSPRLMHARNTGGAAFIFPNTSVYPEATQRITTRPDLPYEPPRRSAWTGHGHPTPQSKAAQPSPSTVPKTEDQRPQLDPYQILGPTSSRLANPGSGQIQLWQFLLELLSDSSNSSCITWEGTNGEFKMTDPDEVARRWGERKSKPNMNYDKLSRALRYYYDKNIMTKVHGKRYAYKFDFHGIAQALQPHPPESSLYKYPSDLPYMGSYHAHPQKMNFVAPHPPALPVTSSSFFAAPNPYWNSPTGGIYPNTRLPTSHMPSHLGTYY
# How it was run: as §1
# ELF1 = ELF1 (Homo sapiens, UniProt P32519 1-619)
# How it was run: as §1
# EHF = target: T5, EHF (Homo sapiens, UniProt Q9NZC4 1-300)
# T5 sequence: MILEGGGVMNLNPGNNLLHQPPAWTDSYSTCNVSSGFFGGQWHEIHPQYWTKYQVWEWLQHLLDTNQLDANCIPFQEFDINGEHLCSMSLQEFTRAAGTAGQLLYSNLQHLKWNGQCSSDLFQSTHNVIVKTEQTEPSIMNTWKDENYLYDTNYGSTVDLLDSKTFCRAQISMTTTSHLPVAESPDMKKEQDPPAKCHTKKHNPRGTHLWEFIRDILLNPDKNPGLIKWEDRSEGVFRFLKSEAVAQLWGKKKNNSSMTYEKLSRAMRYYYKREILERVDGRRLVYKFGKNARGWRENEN
# How it was run: as §1
# SPI1 = SPI1 (Homo sapiens, UniProt P17947 1-270)
# How it was run: as §1
# SPIB = SPIB (Homo sapiens, UniProt Q01892 1-262)
# How it was run: as §1
# ELK3 = target: T6, ELK3 (Homo sapiens, UniProt P41970 1-407)
# T6 sequence: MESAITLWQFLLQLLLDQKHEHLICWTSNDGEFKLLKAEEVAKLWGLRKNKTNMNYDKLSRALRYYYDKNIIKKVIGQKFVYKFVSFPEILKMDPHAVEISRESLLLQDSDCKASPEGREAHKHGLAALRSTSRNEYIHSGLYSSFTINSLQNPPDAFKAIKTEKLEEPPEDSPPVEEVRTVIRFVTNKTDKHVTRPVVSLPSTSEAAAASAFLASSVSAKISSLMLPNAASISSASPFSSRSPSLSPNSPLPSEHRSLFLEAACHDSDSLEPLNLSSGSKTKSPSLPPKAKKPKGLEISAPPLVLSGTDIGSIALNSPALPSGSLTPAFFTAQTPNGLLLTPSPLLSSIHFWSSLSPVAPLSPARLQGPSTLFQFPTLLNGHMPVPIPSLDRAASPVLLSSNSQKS
# How it was run: as §1
# FEV = target: T7, FEV (Homo sapiens, UniProt Q99581 1-238)
# T7 sequence: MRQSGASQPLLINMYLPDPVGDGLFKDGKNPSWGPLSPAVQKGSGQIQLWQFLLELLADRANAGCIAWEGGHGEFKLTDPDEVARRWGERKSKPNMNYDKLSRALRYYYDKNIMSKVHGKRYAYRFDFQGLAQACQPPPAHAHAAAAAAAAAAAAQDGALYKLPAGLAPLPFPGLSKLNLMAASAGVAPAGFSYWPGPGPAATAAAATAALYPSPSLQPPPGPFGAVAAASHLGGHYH
# How it was run: as §1
# ETV5 = ETV5 (Homo sapiens, UniProt P41161 1-510)
# How it was run: as §1
# SPIC = target: T8, SPIC (Homo sapiens, UniProt Q8N5J4 1-248)
# T8 sequence: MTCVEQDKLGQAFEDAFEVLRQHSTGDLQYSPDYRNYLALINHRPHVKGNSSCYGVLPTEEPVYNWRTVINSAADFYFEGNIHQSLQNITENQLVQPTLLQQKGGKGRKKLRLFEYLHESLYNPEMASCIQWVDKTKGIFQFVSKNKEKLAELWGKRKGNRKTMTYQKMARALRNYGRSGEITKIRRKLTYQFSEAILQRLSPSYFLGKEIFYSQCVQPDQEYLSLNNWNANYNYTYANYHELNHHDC
# How it was run: as §1
# ELF4 = ELF4 (Homo sapiens, UniProt Q99607 1-663)
# How it was run: as §1
# ELK4 = target: T9, ELK4 (Homo sapiens, UniProt P28324-2 1-405)
# T9 sequence: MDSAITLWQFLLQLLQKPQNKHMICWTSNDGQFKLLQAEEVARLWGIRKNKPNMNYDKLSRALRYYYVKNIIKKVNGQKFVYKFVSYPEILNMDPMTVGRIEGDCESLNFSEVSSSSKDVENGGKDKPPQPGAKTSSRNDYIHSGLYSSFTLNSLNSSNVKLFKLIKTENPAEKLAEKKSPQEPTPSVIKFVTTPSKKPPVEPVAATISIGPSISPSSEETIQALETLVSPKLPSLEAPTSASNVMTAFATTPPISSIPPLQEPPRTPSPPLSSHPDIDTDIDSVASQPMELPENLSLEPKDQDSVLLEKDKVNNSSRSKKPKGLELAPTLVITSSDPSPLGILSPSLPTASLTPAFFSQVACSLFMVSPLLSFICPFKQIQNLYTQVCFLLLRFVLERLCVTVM
# How it was run: as §1
# ETV2 = target: T10, ETV2 (Homo sapiens, UniProt O00321 1-342)
# T10 sequence: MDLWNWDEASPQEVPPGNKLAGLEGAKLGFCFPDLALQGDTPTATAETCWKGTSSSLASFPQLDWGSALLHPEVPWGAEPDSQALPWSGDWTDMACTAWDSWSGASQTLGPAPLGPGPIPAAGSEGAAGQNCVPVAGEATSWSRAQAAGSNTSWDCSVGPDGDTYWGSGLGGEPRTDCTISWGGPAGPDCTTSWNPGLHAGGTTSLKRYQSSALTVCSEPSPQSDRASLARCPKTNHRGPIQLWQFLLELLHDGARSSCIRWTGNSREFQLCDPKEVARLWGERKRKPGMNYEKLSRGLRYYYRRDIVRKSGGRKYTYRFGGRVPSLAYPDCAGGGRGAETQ
# How it was run: as §1
# ELF3 = target: T11, ELF3 (Homo sapiens, UniProt P78545 1-371)
# T11 sequence: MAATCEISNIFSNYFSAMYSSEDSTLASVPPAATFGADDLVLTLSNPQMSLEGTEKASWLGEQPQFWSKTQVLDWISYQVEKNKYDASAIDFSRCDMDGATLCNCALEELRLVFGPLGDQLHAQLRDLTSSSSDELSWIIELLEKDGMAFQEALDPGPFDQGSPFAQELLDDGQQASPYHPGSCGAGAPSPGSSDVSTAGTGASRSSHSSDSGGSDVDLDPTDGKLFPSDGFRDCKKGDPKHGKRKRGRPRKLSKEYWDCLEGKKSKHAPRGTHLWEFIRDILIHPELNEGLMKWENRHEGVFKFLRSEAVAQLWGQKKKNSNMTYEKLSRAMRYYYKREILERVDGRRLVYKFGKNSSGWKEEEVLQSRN
# How it was run: as §1
# CRX = CRX (Homo sapiens, UniProt O43186 1-299)
# How it was run: as §1
# ETV1 = ETV1 (Homo sapiens, UniProt P50549 1-477)
# How it was run: as §1
# ETV5, sequence (P41161 whole entry): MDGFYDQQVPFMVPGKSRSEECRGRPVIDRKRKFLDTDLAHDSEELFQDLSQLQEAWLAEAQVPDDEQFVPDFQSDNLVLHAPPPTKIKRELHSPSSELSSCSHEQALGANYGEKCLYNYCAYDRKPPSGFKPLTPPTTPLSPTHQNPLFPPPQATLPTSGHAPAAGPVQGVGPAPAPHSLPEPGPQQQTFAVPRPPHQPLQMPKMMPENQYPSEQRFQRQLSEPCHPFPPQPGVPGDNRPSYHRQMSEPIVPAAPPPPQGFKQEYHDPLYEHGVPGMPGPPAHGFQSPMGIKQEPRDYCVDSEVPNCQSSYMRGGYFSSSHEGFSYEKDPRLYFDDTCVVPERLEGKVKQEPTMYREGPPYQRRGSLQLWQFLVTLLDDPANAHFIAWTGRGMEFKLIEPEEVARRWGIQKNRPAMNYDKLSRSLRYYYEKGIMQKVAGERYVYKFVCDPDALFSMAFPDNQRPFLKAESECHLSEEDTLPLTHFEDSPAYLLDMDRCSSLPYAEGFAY
# CRX, sequence (O43186 whole entry): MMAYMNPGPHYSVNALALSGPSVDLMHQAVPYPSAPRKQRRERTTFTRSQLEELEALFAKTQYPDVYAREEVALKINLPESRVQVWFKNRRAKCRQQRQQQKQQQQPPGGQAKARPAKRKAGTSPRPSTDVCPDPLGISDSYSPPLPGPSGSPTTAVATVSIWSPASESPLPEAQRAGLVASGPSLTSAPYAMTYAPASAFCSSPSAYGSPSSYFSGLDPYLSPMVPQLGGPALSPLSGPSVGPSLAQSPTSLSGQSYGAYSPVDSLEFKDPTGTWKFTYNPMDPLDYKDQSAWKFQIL
# SPIB, sequence (Q01892 whole entry): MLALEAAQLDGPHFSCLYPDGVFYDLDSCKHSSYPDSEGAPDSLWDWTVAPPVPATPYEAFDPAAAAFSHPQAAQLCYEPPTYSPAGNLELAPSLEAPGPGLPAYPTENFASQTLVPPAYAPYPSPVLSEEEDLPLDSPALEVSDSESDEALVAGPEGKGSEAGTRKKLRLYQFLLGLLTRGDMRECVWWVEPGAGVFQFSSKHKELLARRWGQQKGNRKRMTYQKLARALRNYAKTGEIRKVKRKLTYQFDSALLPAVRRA
# ELF1, sequence (P32519 whole entry): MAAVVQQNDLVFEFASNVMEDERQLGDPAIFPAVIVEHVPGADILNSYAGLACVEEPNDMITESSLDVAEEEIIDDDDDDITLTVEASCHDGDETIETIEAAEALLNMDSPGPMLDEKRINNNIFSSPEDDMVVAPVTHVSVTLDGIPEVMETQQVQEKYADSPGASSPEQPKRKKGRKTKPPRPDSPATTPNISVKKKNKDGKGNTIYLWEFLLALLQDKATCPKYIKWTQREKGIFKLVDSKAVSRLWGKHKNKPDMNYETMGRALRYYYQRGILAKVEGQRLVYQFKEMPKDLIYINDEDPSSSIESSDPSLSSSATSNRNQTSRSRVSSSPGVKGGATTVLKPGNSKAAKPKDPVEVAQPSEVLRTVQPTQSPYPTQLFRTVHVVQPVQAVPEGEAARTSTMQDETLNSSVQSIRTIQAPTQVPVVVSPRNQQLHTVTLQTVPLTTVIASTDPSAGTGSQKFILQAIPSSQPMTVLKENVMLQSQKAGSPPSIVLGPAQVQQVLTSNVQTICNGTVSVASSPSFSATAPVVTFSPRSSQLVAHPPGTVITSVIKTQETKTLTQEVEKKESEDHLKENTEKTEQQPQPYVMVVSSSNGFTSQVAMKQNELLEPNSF
# ETV1, sequence (P50549 whole entry): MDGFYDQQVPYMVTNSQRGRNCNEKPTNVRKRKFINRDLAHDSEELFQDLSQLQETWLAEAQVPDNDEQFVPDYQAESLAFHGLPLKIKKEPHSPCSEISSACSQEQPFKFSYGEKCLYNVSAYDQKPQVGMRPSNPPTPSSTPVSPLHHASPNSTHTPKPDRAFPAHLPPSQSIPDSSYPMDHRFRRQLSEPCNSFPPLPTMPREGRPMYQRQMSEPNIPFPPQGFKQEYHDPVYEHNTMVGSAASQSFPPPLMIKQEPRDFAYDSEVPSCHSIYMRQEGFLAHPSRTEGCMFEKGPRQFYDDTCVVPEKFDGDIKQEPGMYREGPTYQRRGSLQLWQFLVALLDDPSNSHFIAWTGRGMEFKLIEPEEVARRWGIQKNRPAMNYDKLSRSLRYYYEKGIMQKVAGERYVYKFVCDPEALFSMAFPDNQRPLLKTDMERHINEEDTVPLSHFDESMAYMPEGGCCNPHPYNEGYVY
# ELF4, sequence (Q99607 whole entry): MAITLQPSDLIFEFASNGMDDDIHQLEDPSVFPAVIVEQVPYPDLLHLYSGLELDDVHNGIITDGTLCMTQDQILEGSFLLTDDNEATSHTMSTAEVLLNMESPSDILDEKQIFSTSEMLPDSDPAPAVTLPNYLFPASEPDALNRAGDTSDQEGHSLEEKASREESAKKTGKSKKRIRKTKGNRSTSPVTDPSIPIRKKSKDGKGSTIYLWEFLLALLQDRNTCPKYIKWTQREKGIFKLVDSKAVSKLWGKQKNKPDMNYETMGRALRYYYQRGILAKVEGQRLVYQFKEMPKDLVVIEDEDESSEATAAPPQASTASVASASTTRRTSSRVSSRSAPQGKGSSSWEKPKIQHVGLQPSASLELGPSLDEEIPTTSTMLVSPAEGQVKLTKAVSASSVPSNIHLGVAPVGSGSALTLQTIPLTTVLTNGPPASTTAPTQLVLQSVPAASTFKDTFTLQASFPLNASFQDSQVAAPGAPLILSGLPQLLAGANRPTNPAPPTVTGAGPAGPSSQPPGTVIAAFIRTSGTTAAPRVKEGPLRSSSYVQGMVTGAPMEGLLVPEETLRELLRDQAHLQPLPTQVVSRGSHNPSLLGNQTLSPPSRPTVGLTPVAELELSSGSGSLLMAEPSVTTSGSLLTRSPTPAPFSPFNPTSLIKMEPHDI
sequence,measurement,setting,value
CCCTTG,binding signal,FLI1,"1.14 fold enrichment (6-mer frequency, TF over GST control)"
same,binding signal,ELK1,"1.21 fold enrichment (6-mer frequency, TF over GST control)"
same,binding signal,GABPA,"1.24 fold enrichment (6-mer frequency, TF over GST control)"
same,binding signal,ERG,"1.23 fold enrichment (6-mer frequency, TF over GST control)"
same,binding signal,ELF1,"1.3 fold enrichment (6-mer frequency, TF over GST control)"
same,binding signal,EHF,"1.22 fold enrichment (6-mer frequency, TF over GST control)"
same,binding signal,SPI1,"1.16 fold enrichment (6-mer frequency, TF over GST control)"
same,binding signal,SPIB,"1.19 fold enrichment (6-mer frequency, TF over GST control)"
same,binding signal,ELK3,"1.2 fold enrichment (6-mer frequency, TF over GST control)"
same,binding signal,FEV,"1.16 fold enrichment (6-mer frequency, TF over GST control)"
same,binding signal,ETV5,"1.11 fold enrichment (6-mer frequency, TF over GST control)"
same,binding signal,SPIC,"1.26 fold enrichment (6-mer frequency, TF over GST control)"
same,binding signal,ELF4,"1.25 fold enrichment (6-mer frequency, TF over GST control)"
same,binding signal,ELK4,"1.2 fold enrichment (6-mer frequency, TF over GST control)"
same,binding signal,ETV2,"1.23 fold enrichment (6-mer frequency, TF over GST control)"
same,binding signal,ELF3,"1.19 fold enrichment (6-mer frequency, TF over GST control)"
same,binding signal,CRX,"1.01 fold enrichment (6-mer frequency, TF over GST control)"
same,binding signal,ETV1,"1.19 fold enrichment (6-mer frequency, TF over GST control)"
